Measured values: PubChem BioAssay (EPA / NIEHS)
Values joined by “and” are separate entries in the source; they are usually repeats but may differ in a detail not shown here. Identical values can stand only once. Results filed as inconclusive are left out. More than one record can exist for a structure, and the calls need not agree. Active and inactive are the calls of the source. Rule for the calls, unless noted: active = hit-call score of the fitted dose curve at least 0.9, where 1 is the maximum; inconclusive = response in the unintended direction; inactive = score below 0.9.

Experiments:
[1] = BSK_4H_Eotaxin3: BioMAP Diversity Plus: 4H Assay for Eotaxin 3 Biomarker Activity (AID 2283000; active = hit-call score of the fitted dose curve at least 0.9, where 1 is the maximum; inactive = score below 0.9;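 for outcome: CCL26 protein level quantified by ELISA in parallel with SRB cytotoxicity check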); settings: primary human endothelial cells (HUVEC); actives raise or lower the signal
In short: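 HUVEC, 24 h post-dose, ELISA for Eotaxin-3/CCL26. Gain or loss of signal fitted bidirectionally vs DMSO baseline.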

[2] = target: human Peroxisome Proliferator-activated Receptor alpha (PPARa), PPARA (gene 5465) (UniProt Q07869); assay: ATG_PPARa_TRANS: Attagene TRANS-FACTORIAL HepG2 Assay for human Peroxisome Proliferator-activated Receptor alpha (PPARa) (AID 2283001)
In short: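 Cells (HepG2) are transfected with multiple reporter transcription units, exposed to chemical for 24 h, then total RNA is reverse-transcribed and amplified. Labelled products are quantified by capillary electrophoresis; induction is referenced to DMSO.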

[3] = read-out: Intercellular Adhesion Molecule 1 (ICAM1), ICAM1 (gene 3383); assay: BSK_3C_ICAM1: BioMAP Diversity Plus: 3C Assay for Intercellular Adhesion Molecule 1 (ICAM1) Biomarker Activity (AID 2283003; active = hit-call score of the fitted dose curve at least 0.9, where 1 is the maximum; inactive = score below 0.9); settings: primary human endothelial cells (HUVEC); actives raise or lower the signal
In short: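 Chemicals are dosed onto primary human umbilical vein endothelium (3C system). After 24 h, ICAM-1 is measured by ELISA, and responses are fitted bidirectionally relative to DMSO.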

[4] = BSK_3C_Proliferation: Cell Proliferation Assessment in the BioMAP Diversity Plus: 3C Assay (AID 2283006; active = hit-call score of the fitted dose curve at least 0.9, where 1 is the maximum; inactive = score below 0.9;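 for AC50: potency may reflect either rise or fall in cell number versus DMSO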); settings: primary human endothelial cells (HUVEC)
In short: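 Cells (human umbilical vein endothelial, sub-confluent) receive test chemical; after 48 h they are fixed in 10% trichloroacetic acid, stained with 0.1% SRB and read at 560 nm. Activity is referenced to DMSO, fitting increases and decreases.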

[5] = target: Peroxisome proliferator-activated receptor gamma (Homo sapiens) (UniProt P37231); assay: ATG_PPARg_TRANS: Attagene TRANS-FACTORIAL HepG2 Assay for human Peroxisome Proliferator-activated Receptor-gamma (PPARg) (AID 2283007)
In short: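 HepG2 cells transiently transfected with multiplexed GAL4-UAS reporter units and exogenous chimeric NR-Gal4 proteins; reporter mRNA quantified after 24 h compound exposure by RT-PCR, fluorescent labelling, HpaI digestion and capillary electrophoresis; gain-of-signal fitted versus DMSO baseline.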

[6] = target: Nuclear receptor subfamily 1 group I member 2 (Homo sapiens) (UniProt O75469); assay: ATG_PXR_TRANS: Attagene TRANS-FACTORIAL HepG2 Assay for human Pregnane X Receptor (PXR) (AID 2283008)
In short: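 Transactivation by exogenous PXR–GAL4 fusion measured as reporter transcript induction after 24 h compound treatment of transfected human HepG2 cells. Read-out via RT-PCR and capillary electrophoresis of labelled fragments, fitted upward relative to DMSO.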

[7] = target: human Retinoic Acid Receptor gamma (RARg), RARG (gene 5916) (UniProt P13631); assay: ATG_RARg_TRANS: Attagene TRANS-FACTORIAL HepG2 Assay for human Retinoic Acid Receptor gamma (RARg) (AID 2283009)
In short: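 TRANS format measured activity of exogenous NR-GAL4 fusion (RARg) in transfected HepG2 liver cells after 24 h dosing. Induced reporter RNA was detected by RT-PCR/capillary electrophoresis fluorescence, analysed in the positive direction against DMSO.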

[8] = target: human RAR-related Orphan Receptor beta (RORb), RORB (gene 6096) (UniProt Q92753); assay: ATG_RORb_TRANS: Attagene TRANS-FACTORIAL HepG2 Assay for human RAR-related Orphan Receptor beta (RORb) (AID 2283010)
In short: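 Transfect HepG2 with multiple GAL4-UAS reporter transcription units; dose chemicals for 24 h; isolate RNA, reverse-transcribe and PCR-amplify reporter sequences; label, digest and resolve fragments by capillary electrophoresis; fit increases relative to DMSO.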

[9] = target: human Retinoid X Receptor beta (RXRb), RXRB (gene 6257) (UniProt P28702); assay: ATG_RXRb_TRANS: Attagene TRANS-FACTORIAL HepG2 Assay for human Retinoid X Receptor beta (RXRb) (AID 2283013)
In short: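 Chimeric receptor-Gal4 activity was assessed in transiently transfected human HepG2 cells after 24 h exposure. Transcripts from GAL4-UAS reporters were quantified by fluorescent RT-PCR and capillary electrophoresis, with DMSO as negative control and baseline.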

[10] = read-out: E-selectin (Homo sapiens) (UniProt P16581); assay: BSK_3C_Eselectin: BioMAP Diversity Plus: 3C Assay for Eselectin Biomarker Activity (AID 2283015; active = hit-call score of the fitted dose curve at least 0.9, where 1 is the maximum; inactive = score below 0.9;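 for outcome: cell surface E-selectin protein quantified by ELISA 24 h after dosing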); settings: primary human endothelial cells (HUVEC); actives raise or lower the signal
In short: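 Primary human umbilical vein endothelial cells (3C system) were dosed with chemical and cell-surface E-selectin measured by ELISA 24 h later. Bidirectional curve fitting used DMSO as negative control and baseline.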

[11] = read-out: Interleukin-1 alpha (IL1a), IL1A (gene 3552); assay: BSK_BE3C_IL1a: BioMAP Diversity Plus: BE3C Assay for Interleukin-1 alpha (IL1a) Biomarker Activity (AID 2283016; active = hit-call score of the fitted dose curve at least 0.9, where 1 is the maximum; inactive = score below 0.9); settings: primary human bronchial epithelial cells; actives raise or lower the signal
In short: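 Signal from IL-1a ELISA, taken 24 h after chemical dosing of human bronchial epithelial cells, is compared with DMSO as baseline using bidirectional curve fitting.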

[12] = read-out: Monocyte Chemoattractant Protein-1 (MCP1), CCL2 (gene 6347); assay: BSK_3C_MCP1: BioMAP Diversity Plus: 3C Assay for Monocyte Chemoattractant Protein-1 (MCP1) Biomarker Activity (AID 2283017; active = hit-call score of the fitted dose curve at least 0.9, where 1 is the maximum; inactive = score below 0.9); settings: primary human endothelial cells (HUVEC); actives raise or lower the signal
In short: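 Primary human umbilical vein endothelial cells (3C system) were exposed to test chemical for 24 h, after which MCP-1 was quantified by ELISA. Activity was fitted bidirectionally against DMSO as negative control and baseline.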

[13] = read-out: Monocyte Chemoattractant Protein-1 (MCP1), CCL2 (gene 6347); assay: BSK_4H_MCP1: BioMAP Diversity Plus: 4H Assay for Monocyte Chemoattractant Protein-1 (MCP1) Biomarker Activity (AID 2283018; active = hit-call score of the fitted dose curve at least 0.9, where 1 is the maximum; inactive = score below 0.9); settings: primary human endothelial cells (HUVEC); actives raise or lower the signal
In short: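 Endothelial cells from umbilical vein were treated with test chemical, then after 24 h MCP-1 levels were quantified by ELISA; endpoint values came from bidirectional fitting with DMSO as baseline of activity.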

[14] = read-out: Human Leukocyte Antigen - DR isotype (HLADR), HLA-DRA (gene 3122); assay: BSK_3C_HLADR: BioMAP Diversity Plus: 3C Assay for Human Leukocyte Antigen - DR isotype (HLADR) Biomarker Activity (AID 2283019; active = hit-call score of the fitted dose curve at least 0.9, where 1 is the maximum; inactive = score below 0.9;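 for outcome: ELISA of cell-surface HLA-DR on HUVEC 24 h after dosing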); settings: primary human endothelial cells (HUVEC); actives raise or lower the signal
In short: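 Primary human umbilical vein endothelial cells (3C system) were dosed with compound and cell-surface HLA-DR was quantified by ELISA at 24 h. Activity was fitted bidirectionally against DMSO as negative control and baseline.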

[15] = target: human RAR-related Orphan Receptor gamma (RORg), RORC (gene 6097) (UniProt P51449); assay: ATG_RORg_TRANS: Attagene TRANS-FACTORIAL HepG2 Assay for human RAR-related Orphan Receptor gamma (RORg) (AID 2283011)
In short: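 Readout: reporter transcript induction (RT-PCR, fluorescent primer extension, capillary electrophoresis) after 24 h compound exposure of transiently transfected HepG2 cells carrying a RORg-Gal4 chimera and GAL4-UAS reporters; DMSO served as baseline, with increasing signal fitted.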

[16] = target: Retinoic acid receptor RXR-alpha (Homo sapiens) (UniProt P19793); assay: ATG_RXRa_TRANS: Attagene TRANS-FACTORIAL HepG2 Assay for human Retinoid X Receptor alpha (RXRa) (AID 2283012)
In short: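 Measures exogenous chimeric NR-GAL4 activity in transfected HepG2 liver cells after 24 h of dosing. Induced reporter mRNA was detected by RT-PCR with capillary electrophoresis, and gain of signal was analysed against DMSO.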

[17] = target: human Thyroid Receptor alpha (THRa1), THRA (gene 7067) (UniProt P10827); assay: ATG_THRa1_TRANS: Attagene TRANS-FACTORIAL HepG2 Assay for human Thyroid Receptor alpha (THRa1) (AID 2283014)
In short: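 HepG2 cells transiently transfected with multiplexed GAL4-UAS reporter units for exogenous chimeric THRa1-Gal4; reporter mRNA measured 24 h after dosing by RT-PCR, 6-FAM labelling, HpaI digestion and capillary electrophoresis. Gain-of-signal fitted versus DMSO baseline.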

[18] = target: human Peroxisome Proliferator-activated Receptor delta (PPARd), PPARD (gene 5467) (UniProt Q03181); assay: ATG_PPARd_TRANS: Attagene TRANS-FACTORIAL HepG2 Assay for human Peroxisome Proliferator-activated Receptor delta (PPARd) (AID 2283002)
In short: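 HepG2 cells transiently transfected with multiplexed GAL4-UAS reporter units and exogenous chimeric NR-Gal4 proteins; 24 h compound exposure. Reporter mRNA measured by RT-PCR, 6-FAM labelling, HpaI digestion and capillary electrophoresis; gain of signal versus DMSO.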

[19] = target: human Retinoic Acid Receptor beta (RARb), RARB (gene 5915) (UniProt P10826); assay: ATG_RARb_TRANS: Attagene TRANS-FACTORIAL HepG2 Assay for human Retinoic Acid Receptor beta (AID 2283004)
In short: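 HepG2 cells transiently transfected with multiplexed GAL4-UAS reporter units expressing chimeric NR–Gal4 fusions; 24 h compound exposure. Reporter mRNA quantified by RT-PCR, 6-FAM labelling, HpaI digestion and capillary electrophoresis; gain-of-signal fitted against DMSO baseline.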

[20] = target: Retinoic acid receptor alpha (Homo sapiens) (UniProt P10276); assay: ATG_RARa_TRANS: Attagene TRANS-FACTORIAL HepG2 Assay for human Retinoic Acid Receptor alpha (RARa) (AID 2283005)
In short: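 HepG2 cells transiently transfected with multiple reporter units expressing chimeric RARα-GAL4 fusion, with GAL4-UAS-driven reporters. After 24 h compound exposure, reporter mRNA induction quantified by RT-PCR and capillary electrophoresis with fluorescent labeling; gain-of-signal fitted relative to DMSO control.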

Chain of human Thyroid Receptor alpha (THRa1), THRA (gene 7067) (P10827 whole entry, looked up, the tested form may be a part): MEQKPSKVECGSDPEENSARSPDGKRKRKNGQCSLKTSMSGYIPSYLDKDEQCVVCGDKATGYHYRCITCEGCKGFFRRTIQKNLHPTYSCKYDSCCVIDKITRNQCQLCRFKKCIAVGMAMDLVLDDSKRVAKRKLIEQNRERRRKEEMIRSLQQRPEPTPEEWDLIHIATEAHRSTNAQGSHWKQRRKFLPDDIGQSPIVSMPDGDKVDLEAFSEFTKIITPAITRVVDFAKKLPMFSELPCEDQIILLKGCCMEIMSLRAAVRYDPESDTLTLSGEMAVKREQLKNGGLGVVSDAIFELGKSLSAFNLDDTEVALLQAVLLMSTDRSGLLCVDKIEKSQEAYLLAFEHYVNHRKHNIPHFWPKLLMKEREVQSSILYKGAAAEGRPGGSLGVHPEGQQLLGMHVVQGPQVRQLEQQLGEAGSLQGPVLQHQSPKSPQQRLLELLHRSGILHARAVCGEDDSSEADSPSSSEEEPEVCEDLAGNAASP
Chain of E-selectin (Homo sapiens) (P16581 whole entry, looked up): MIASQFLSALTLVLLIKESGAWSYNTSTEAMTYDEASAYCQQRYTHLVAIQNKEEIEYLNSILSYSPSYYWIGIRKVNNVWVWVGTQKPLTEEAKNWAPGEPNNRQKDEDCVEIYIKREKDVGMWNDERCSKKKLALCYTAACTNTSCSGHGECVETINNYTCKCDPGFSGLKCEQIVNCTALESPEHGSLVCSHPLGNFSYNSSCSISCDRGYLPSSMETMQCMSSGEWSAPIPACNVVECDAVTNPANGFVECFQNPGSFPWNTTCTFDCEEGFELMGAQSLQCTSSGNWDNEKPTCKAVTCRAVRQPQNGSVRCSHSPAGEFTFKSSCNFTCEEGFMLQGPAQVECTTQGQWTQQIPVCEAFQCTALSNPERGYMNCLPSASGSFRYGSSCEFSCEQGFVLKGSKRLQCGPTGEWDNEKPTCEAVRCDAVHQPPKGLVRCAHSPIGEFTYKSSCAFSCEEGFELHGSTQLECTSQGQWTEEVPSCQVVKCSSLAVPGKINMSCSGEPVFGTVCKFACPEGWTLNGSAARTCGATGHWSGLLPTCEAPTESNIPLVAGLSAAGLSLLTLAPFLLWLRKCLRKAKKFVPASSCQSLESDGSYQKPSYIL
Chain of human Retinoic Acid Receptor gamma (RARg), RARG (gene 5916) (P13631 whole entry, looked up, the tested form may be a part): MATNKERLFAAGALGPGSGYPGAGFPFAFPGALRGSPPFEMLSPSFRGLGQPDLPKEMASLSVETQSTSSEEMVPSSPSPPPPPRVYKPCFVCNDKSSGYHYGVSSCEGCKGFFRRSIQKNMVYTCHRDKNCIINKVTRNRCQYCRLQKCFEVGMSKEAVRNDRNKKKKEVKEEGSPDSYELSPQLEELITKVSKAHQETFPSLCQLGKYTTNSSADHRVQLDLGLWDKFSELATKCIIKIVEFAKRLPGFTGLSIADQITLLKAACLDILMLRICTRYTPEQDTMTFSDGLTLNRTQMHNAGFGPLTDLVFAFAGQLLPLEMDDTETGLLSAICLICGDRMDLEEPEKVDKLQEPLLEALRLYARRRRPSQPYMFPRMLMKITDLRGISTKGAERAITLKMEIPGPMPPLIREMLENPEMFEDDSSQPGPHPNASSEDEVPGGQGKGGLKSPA
Chain of human RAR-related Orphan Receptor gamma (RORg), RORC (gene 6097) (P51449 whole entry, looked up, the tested form may be a part): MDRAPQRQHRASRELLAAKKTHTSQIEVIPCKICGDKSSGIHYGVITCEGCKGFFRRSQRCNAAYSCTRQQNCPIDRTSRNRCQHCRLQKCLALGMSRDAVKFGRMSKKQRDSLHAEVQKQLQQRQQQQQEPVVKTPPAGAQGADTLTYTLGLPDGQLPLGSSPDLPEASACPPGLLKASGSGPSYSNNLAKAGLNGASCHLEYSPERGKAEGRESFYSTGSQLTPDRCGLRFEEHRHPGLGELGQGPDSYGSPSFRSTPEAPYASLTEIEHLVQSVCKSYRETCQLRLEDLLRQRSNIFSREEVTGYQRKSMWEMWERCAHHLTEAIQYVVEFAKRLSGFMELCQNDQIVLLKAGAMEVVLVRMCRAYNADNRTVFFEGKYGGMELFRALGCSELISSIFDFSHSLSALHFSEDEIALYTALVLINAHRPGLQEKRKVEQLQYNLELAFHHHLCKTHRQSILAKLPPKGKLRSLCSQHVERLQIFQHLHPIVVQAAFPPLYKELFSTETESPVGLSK
Chain of Retinoic acid receptor RXR-alpha (Homo sapiens) (P19793 whole entry, looked up, the tested form may be a part): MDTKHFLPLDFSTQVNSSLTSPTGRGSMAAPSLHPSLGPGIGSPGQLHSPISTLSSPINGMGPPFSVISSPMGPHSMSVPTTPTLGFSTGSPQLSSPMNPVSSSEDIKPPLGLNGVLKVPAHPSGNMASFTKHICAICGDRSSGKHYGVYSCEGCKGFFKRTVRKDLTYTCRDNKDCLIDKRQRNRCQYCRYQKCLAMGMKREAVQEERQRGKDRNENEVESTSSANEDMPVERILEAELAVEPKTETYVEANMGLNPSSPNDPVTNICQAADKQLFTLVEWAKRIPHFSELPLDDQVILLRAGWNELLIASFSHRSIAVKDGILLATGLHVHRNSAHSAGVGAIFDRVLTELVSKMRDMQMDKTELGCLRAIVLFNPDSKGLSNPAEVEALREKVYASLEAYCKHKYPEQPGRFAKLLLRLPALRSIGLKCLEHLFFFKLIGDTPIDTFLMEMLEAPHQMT
Chain of human Retinoid X Receptor beta (RXRb), RXRB (gene 6257) (P28702 whole entry, looked up, the tested form may be a part): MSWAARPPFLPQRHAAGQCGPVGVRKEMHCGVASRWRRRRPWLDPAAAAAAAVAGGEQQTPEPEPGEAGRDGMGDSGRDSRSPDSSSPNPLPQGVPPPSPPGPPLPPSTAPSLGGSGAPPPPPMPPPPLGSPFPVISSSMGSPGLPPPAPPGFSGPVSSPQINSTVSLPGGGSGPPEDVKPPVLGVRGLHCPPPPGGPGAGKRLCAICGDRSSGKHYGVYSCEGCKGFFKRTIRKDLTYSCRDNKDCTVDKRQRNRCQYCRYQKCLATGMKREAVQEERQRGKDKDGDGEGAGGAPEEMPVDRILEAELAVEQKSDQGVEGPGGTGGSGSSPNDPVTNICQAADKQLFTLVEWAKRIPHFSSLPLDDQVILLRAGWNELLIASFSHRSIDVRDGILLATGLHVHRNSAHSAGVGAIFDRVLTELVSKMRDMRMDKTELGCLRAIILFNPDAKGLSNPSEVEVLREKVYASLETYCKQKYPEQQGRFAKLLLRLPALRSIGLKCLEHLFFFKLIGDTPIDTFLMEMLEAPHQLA
Chain of Nuclear receptor subfamily 1 group I member 2 (Homo sapiens) (O75469 whole entry, looked up, the tested form may be a part): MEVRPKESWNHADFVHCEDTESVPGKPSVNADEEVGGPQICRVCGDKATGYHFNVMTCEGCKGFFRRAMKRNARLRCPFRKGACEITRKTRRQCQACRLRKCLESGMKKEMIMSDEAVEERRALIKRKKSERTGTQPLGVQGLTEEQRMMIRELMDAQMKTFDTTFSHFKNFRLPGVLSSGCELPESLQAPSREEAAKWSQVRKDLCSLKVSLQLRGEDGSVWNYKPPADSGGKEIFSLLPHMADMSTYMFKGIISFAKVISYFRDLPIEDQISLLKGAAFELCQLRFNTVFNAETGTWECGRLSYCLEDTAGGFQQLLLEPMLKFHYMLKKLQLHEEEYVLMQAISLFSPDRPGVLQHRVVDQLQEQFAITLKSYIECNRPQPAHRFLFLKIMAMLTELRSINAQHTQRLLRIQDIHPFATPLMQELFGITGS
Chain of Peroxisome proliferator-activated receptor gamma (Homo sapiens) (P37231 whole entry, looked up, the tested form may be a part): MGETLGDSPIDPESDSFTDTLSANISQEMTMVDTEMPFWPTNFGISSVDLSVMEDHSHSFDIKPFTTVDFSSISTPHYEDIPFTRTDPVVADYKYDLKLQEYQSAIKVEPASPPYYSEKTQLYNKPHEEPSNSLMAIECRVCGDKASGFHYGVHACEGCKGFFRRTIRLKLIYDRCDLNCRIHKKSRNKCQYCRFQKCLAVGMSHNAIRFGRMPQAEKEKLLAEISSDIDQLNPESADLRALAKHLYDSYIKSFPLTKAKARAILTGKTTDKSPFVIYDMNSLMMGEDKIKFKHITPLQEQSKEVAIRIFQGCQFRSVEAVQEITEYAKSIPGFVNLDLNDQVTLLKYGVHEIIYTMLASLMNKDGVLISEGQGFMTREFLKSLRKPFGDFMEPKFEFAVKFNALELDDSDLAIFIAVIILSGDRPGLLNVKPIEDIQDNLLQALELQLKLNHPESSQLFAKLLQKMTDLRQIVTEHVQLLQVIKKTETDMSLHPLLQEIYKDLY
Chain of human Peroxisome Proliferator-activated Receptor delta (PPARd), PPARD (gene 5467) (Q03181 whole entry, looked up, the tested form may be a part): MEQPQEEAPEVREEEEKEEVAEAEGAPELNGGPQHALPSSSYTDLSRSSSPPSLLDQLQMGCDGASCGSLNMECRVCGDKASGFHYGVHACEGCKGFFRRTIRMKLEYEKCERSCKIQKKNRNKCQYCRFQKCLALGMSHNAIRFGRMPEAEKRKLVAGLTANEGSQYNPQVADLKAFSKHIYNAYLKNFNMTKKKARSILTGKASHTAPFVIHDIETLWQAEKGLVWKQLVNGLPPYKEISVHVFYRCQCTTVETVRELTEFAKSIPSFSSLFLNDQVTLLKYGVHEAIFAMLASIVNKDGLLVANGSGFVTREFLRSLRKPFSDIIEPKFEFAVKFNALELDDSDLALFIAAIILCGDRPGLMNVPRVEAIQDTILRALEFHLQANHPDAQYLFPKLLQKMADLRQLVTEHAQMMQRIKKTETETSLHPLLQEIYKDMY
Chain of human RAR-related Orphan Receptor beta (RORb), RORB (gene 6096) (Q92753 whole entry, looked up, the tested form may be a part): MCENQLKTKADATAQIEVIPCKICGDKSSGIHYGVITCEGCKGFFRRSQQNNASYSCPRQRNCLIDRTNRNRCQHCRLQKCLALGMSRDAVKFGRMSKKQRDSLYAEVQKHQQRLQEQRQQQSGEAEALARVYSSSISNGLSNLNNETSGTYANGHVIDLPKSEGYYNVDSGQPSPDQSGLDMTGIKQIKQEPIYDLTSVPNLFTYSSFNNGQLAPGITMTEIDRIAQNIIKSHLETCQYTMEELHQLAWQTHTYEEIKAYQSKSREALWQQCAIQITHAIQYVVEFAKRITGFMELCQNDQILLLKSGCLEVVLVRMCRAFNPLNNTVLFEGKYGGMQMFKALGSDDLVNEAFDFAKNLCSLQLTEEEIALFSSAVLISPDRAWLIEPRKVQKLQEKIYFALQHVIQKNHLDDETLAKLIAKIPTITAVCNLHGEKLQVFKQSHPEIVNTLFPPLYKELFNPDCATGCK

SMILES: CCOC(=O)C=Cc1ccccc1
- outcome [1]: inactive
- outcome [2]: inactive
- outcome [3]: inactive
- outcome [4]: inactive
- AC50 [5]: 25.4 µM (active)
- AC50 [6]: 30.8 µM (active)
- outcome [7]: inactive
- outcome [8]: inactive
- outcome [9]: inactive
- outcome [10]: inactive
- outcome [11]: inactive
- outcome [12]: inactive
- outcome [13]: inactive
- outcome [14]: inactive

SMILES: C=C1CC/C=C(\C)CC[C@@H]2[C@@H]1CC2(C)C
- AC50 [1]: 28.8 µM (active)
- AC50 [3]: 35 µM (active)
- AC50 [4]: 30 µM (active)
- outcome [5]: inactive
- AC50 [6]: 19.8 µM (active)
- outcome [15]: inactive
- outcome [16]: inactive
- AC50 [9]: 19.4 µM (active)
- outcome [17]: inactive
- AC50 [10]: 27.4 µM (active)
- outcome [11]: inactive
- AC50 [12]: 31.5 µM (active)
- AC50 [13]: 29.1 µM (active)
- AC50 [14]: 28.7 µM (active)

SMILES: O=C(c1ccc(OCCN2CCCCC2)cc1)c1c(-c2ccc(O)cc2)sc2cc(O)ccc12
- AC50 [1]: 34.4 µM (active)
- outcome [2]: inactive
- outcome [18]: inactive
- AC50 [3]: 38.2 µM (active)
- AC50 [4]: 12.9 µM (active)
- AC50 [5]: 13.7 µM (active) [middle of 4 runs]
- outcome [5]: inactive
- AC50 [6]: 1.97 µM (active) and 3.44 µM (active)
- outcome [6]: inactive
- outcome [15]: inactive
- outcome [16]: inactive
- outcome [9]: inactive
- AC50 [17]: 8.22 µM (active) and 15 µM (active) and 11.1 µM (active)
- outcome [17]: inactive
- AC50 [10]: 37.8 µM (active)
- AC50 [11]: 31.2 µM (active)
- AC50 [12]: 27.3 µM (active)
- AC50 [13]: 22.1 µM (active)
- AC50 [14]: 17.4 µM (active)

SMILES: c1ccc2c(c1)-c1ccc3ccc4cccc5cc-2c1c3c45
- AC50 [1]: 0.981 µM (active)
- outcome [2]: inactive
- outcome [18]: inactive
- outcome [3]: inactive
- outcome [4]: inactive
- outcome [5]: inactive
- outcome [8]: inactive
- outcome [15]: inactive
- outcome [9]: inactive
- outcome [17]: inactive
- AC50 [10]: 0.575 µM (active)
- outcome [11]: inactive
- outcome [12]: inactive
- outcome [13]: inactive
- AC50 [14]: 0.621 µM (active)

SMILES: C[C@]12CC[C@@H]3c4ccc(O)cc4CC[C@H]3[C@@H]1CC[C@@H]2O
- AC50 [1]: 20 µM (active)
- outcome [18]: inactive
- outcome [3]: inactive
- outcome [19]: inactive
- outcome [20]: inactive
- AC50 [4]: 8.41 µM (active)
- outcome [5]: inactive
- AC50 [6]: 5.7 µM (active) and 3.83 µM (active) and 4.54 µM (active)
- outcome [6]: inactive
- outcome [7]: inactive
- outcome [8]: inactive
- outcome [15]: inactive
- outcome [16]: inactive
- outcome [9]: inactive
- outcome [17]: inactive
- AC50 [10]: 4.87 µM (active)
- outcome [11]: inactive
- AC50 [12]: 12.2 µM (active)
- AC50 [13]: 9.45 µM (active)
- AC50 [14]: 16.1 µM (active)

SMILES: CCC(=O)OCC=Cc1ccccc1
- outcome [1]: inactive
- outcome [3]: inactive
- outcome [4]: inactive
- outcome [5]: inactive
- AC50 [6]: 16.7 µM (active)
- outcome [15]: inactive
- outcome [16]: inactive
- outcome [9]: inactive
- outcome [10]: inactive
- outcome [11]: inactive
- outcome [12]: inactive
- outcome [13]: inactive
- outcome [14]: inactive

SMILES: CC(C)CCCC(C)(C)O
- outcome [1]: inactive
- outcome [18]: inactive
- outcome [3]: inactive
- outcome [4]: inactive
- outcome [8]: inactive
- outcome [15]: inactive
- outcome [16]: inactive
- outcome [9]: inactive
- outcome [10]: inactive
- outcome [11]: inactive
- outcome [12]: inactive
- outcome [13]: inactive
- outcome [14]: inactive
